Not all results are given here. The true hit rate is not given.
B1: il10ra_site1_normal_mot_HHH_b2_08186_000000021_0001_43_56_H_._HHH_b2_05014_af2_0002_0000100001_0000002_0 (protein)
chain: SSSSDEEELRELIEEAEELLERGNPEEALEVVLRALQLAFELSNAETLQRIWELLKRIATSSSSS
B2: il10ra_site1_sap_21_mot_HHH_b2_02463_af2_000000222_0001_1_19_H_._HHH_b1_01285_0001_0000200013_0000001_0_0001 (protein)
chain: SSSSDEANQEALELVVEAVRLALRGNPEEAKEVLEEARELAREGNNERLVKMIEDMLRALDSSSS
B3: il10ra_site1_sap_26_mot_HHH_b1_01707_000000240_0001_1_17_H_._HHH_b2_07405_0001_0000500060_0000001_0_0001 (protein)
chain: SSSSDQEFARLMMEALHLAFQLRDPETLRELWELYRRYAEEGDPRYEEALEELLEELRERSSSSS
B4: il10ra_site1_normal_mot_HHH_b2_03328_af2_000000127_0001_1_19_H_._f3d5fbb9806109dc41c8faca98c9de00_0001_1_0001_0000300008_0000002_0_af2pred_dldesign_0_af2pred (protein)
chain: LELSRLLSDAVITAKNPELAQRLAEVAREIAEDPSKLEELLAELLEEAKAAGDEEVVALLEKALE
B5: il10ra_site1_normal_mot_HHH_b2_06767_000000020_0001_41_56_H_._HHH_b2_06012_0001_0000200016_0000002_0_af2pred_0001 (protein)
chain: SSSSSVHEAAQLLLRVARALKEGDEELLEELRKELEELLKKLDDERARLAVRAALAAIKNFSSSS
B6: il10ra_site1_sap_27_mot_HHH_b1_06128_000000102_0001_1_20_H_._HHH_b1_02043_af2_0001_0000100004_0000002_0_0001 (protein)
chain: SSSSDVEEEVRELLEEAQRYYEEGNPQEVFRLIEEAIKVASEHGDEEAQKLVHEFLHEMFGSSSS
B7: il10ra_site1_normal_mot_HHH_b2_00984_000000042_0001_1_20_H_._HHH_b1_04863_af2_0001_0000500015_0000001_0 (protein)
chain: SSSSSDEEEELEELLEQLKKALEENDRELVAQLARRLVQLAFRLSDPEALQEAWELIRLLSSSSS
B8: il10ra_site1_normal_mot_HHH_b1_01821_000000158_0001_23_39_H_._HHH_b1_04578_0001_0000500034_0000001_1 (protein)
chain: SSSSSEFQRLAQRAVQLAFRLSDQEVLRRIWELFKRYIEEGDPRLEEELEELLEELEERGSSSSS
B9: il10ra_site1_normal_mot_HHH_b2_00277_af2_000000172_0001_1_17_H_._HHH_b1_06276_0001_0000100006_0000001_0_af2pred_0001 (protein)
chain: SSSSSSTEEEVEELLEEAKRIEDPEERSYVLTEAWALAYRLNDPELEREIEEVAKRLTSSSSSSS
B10: il10ra_site1_sap_17_mot_HHH_b2_04681_000000155_0001_43_57_H_._HHH_b2_07038_af2_0001_0000400013_0000001_0_0001_af2pred_dldesign_0_af2pred (protein)
chain: SSSSSSSDPERILALIRRALEEEDPEKARELLEEALRLAKEAGNEVAIRAAEYLLRQVSSSSSSS
B11: il10ra_site1_normal_mot_HHH_b2_03328_af2_000000127_0001_1_19_H_._HHH_b1_08499_0001_0000200023_0000001_0 (protein)
chain: SSSSDVAEEAYELSRRAAELLYQGNPEEARELLEEAEELLKERGDHVILFAVRLLLRILNSSSSS
B12: il10ra_site1_normal_mot_HHH_b2_00475_000000107_0001_44_57_H_._HHH_b2_03520_0001_0000400025_0000001_0 (protein)
chain: SSSSDEEEVSHLLFRALQLLEEGDKEEAEELVEEAKRIAEESNDPELERYVEIAEHFVKAHSSSS
B13: il10ra_site1_sap_33_mot_HHH_b2_07521_000000141_0001_20_37_H_._HHH_b2_01915_0001_0000700039_0000001_1_0001 (protein)
chain: SSSSSEEVEELLEQARELAEEGDFEEAAKLLLEALQIAAELQDPELLRLVWEVLHEVARLNSSSS
B14: il10ra_site1_sap_40_mot_HHH_b1_00102_af2_000000216_0001_43_57_H_._HHH_b1_07360_0001_0000500039_0000002_0_0001_af2pred_0001 (protein)
chain: SSSSSDEEELEEEAKRLMEELEKHGDPELFTRLAELAKLLAELGNPLFEEVAELLARLQSSSSSS
B15: il10ra_site1_sap_25_mot_HHH_b2_05540_000000178_0001_1_18_H_._ems_p1-15H-GBL-16H-GABBL-16H_0381_0001_0001_0001_0001_0000500025_0000002_0_0001 (protein)
chain: SSSSSDMEELYRRIAELLRRLREVSPEEREELLREAKELAEELNNEYLKRAIEHMARAVNSSSSS
B16: il10ra_site1_sap_27_mot_HHH_b2_02537_000000065_0001_1_20_H_._HHH_b2_03111_af2_0001_0000200010_0000001_0_0001 (protein)
chain: SSSSSAAEELKEIIEELLRLQREGDEEEFEKLIEEAERELKEKGDQLSLRIIEYILRLFHSSSSS
B17: il10ra_site1_normal_mot_HHH_b1_02062_000000185_0001_1_20_H_._HHH_b1_02799_af2_0001_0000300032_0000001_0 (protein)
chain: SSSSDELLQEVYELSREAAELDSDGDKEEAEKILEEAEEIAKELGNELFLFQVEYMLRLLKSSSS
B18: il10ra_site1_normal_mot_8756ee2cf497b5429c717dfc0c0bcfd6_0001_000000186_0001_1_13_H_._HHH_b2_02097_0001_0000100006_0000001_0 (protein)
chain: SSSSDLEEAIELVRRVVELLHEGNVEEARELVEEAEKVVEEAGNDVLRWQLEYLKRLLERDSSSS
B19: il10ra_site1_normal_mot_HHH_b2_02053_af2_000000006_0001_3_19_H_._HHH_b1_07461_0001_0000100009_0000001_0_af2pred_0001 (protein)
chain: SSSSSASEEVRKLLREALELLDKGNPEEAEELVEEAVRIAEENNNPVLLFVAEFLLKDIRGSSSS
B20: il10ra_site1_normal_mot_HHH_b2_00837_af2_000000287_0001_40_54_H_._HHH_b2_01069_af2_0001_0000200019_0000002_0 (protein)
chain: SSSSDEEERIKKLIEEVEELLEEGDPEEALELLFEATHFALELGNAELLREIWELVRSLKSSSSS
B21: il10ra_site1_normal_mot_HHH_b2_02386_000000054_0001_1_20_H_._HHH_b2_05043_0001_0000400073_0000003_0 (protein)
chain: SSSSTDESYELLREAIEEVIRLYKEGNPEEAEKVVEEVARRLEELGNPLAARQLENLLRLLSSSS
B22: il10ra_site1_normal_mot_HHH_b1_04771_000000013_0001_40_56_H_._HHH_b2_04957_af2_0001_0000100002_0000001_1 (protein)
chain: SSSSSEEVEEAVELSTKAFRLALRGNDEEAEEVLKEALKIAEEGNDPRIREVVEDLLQALSSSSS
B23: il10ra_site1_normal_mot_HHH_b1_01879_000000050_0001_1_18_H_._HHH_b1_00727_af2_0001_0000600044_0000002_0_af2pred_0001 (protein)
chain: SSSSSEEVLRLLLEALKLIRRGDLEEAEEVLKEMERLAEELNDEQARRAVEVLKRLLEELGSSSS
B24: il10ra_site1_sap_19_mot_HHH_b2_00335_000000038_0001_43_57_H_._HHH_b1_03234_0001_0000400063_0000002_0_0001 (protein)
chain: SSSSEAVKRVAELLREASKLQNDGNPEEAERVAEEALEVAEEGNNPLLEWQARFLLHRIRNSSSS
B25: il10ra_site1_normal_mot_HHH_b1_02708_af2_000000019_0001_23_39_H_._e0a7e7c149437fae01dc270677924e9f_0001_1_0001_0000100001_0000001_0 (protein)
chain: SLEEEVTELVRELGLPPMVESAVRSFVLAKELGDEEYLKIAEHFLEAQARRDPNVEEVLRFLRER
B26: il10ra_site1_normal_mot_HHH_b2_04646_000000019_0001_1_20_H_._HHH_b2_05789_af2_0001_0000400029_0000001_0 (protein)
chain: SSSSSDEEEAREEAERLLEEAEQIEDRHEVARLLYRASRLAAEGQDDELARRLVKLFARLSSSSS
B27: il10ra_site1_normal_mot_HHH_b2_00475_000000107_0001_44_57_H_._HHH_b2_01638_af2_0001_0000900052_0000002_0 (protein)
chain: SSSSEAEQRVAELLFRALRLLYEGNPEEAKEVVEEARRLAEENNDEELEEYVRILKHFIESHSSS
B28: il10ra_site1_normal_mot_8756ee2cf497b5429c717dfc0c0bcfd6_0001_000000186_0001_1_13_H_._HHH_b2_00335_af2_0001_0000300021_0000001_0_af2pred_0001 (protein)
chain: SSSSSDRLRELLELLRRIIELSRDGDPEEARKLIEEAQELAEELNDEVAKAILEFLEEHVNSSSS
B29: il10ra_site1_normal_mot_HHH_b1_00999_000000080_0001_41_55_H_._HHH_b1_02031_af2_0001_0000100001_0000001_0 (protein)
chain: SSSSSDEEEEEVERLLEEAEKIPDPRERNEILLEALHIALELGDEELLQLVWKVVKELGSSSSSS
B30: il10ra_site1_normal_mot_HHH_b1_05326_000000242_0001_1_20_H_._HHH_b1_05311_0001_0000100004_0000001_0 (protein)
chain: SSSSSSDEALELSRRAFKAALHGNPEEARELLEEALELAEERGDERLARIIQDLLKVLSSSSSSS
B31: il10ra_site1_sap_12_mot_HHH_b1_06789_af2_000000041_0001_1_20_H_._HHH_b2_05839_af2_0001_0000300031_0000002_0_0001 (protein)
chain: SSSSSDEEEIEELLREIKELLENNDRERALELIQEALRVIFQHSDEEALRELFELVRKLGSSSSS
B32: il10ra_site1_sap_22_mot_HHH_b2_03220_af2_000000223_0001_23_40_H_._HHH_b1_01542_0001_0000500044_0000001_0_0001_af2pred_0001 (protein)
chain: SSSSSEEEVEELERRIEELLEEGNRHEAAALILRLFALAHELRDPEVEEEARRLAQLAANSSSSS
B33: il10ra_site1_normal_mot_HHH_b2_06857_af2_000000179_0001_42_54_H_._HHH_b1_05676_af2_0001_0000100011_0000001_0 (protein)
chain: SSSSDETEEVVELLRRAAELHSDGDHEEARRLLEEAQELAEELGNELLRYQIEFAERSLDSSSSS
B34: il10ra_site1_sap_25_mot_HHH_b1_01879_000000050_0001_1_18_H_._HHH_b1_08444_0001_0000100004_0000001_0_0001 (protein)
chain: SSSSSTQELYELSRKAMELLRNGNPEEAEKLLEEALELAEEEGNWAAIVALRYILRAIRRSSSSS
B35: il10ra_site1_sap_17_mot_HEEHE_1605_000000211_0001_40_56_H_._9e622f7d73aa0ff91040b48e8c7f7504_0001_1_af2_0001_0000600013_0000002_0_0001 (protein)
chain: SSSSSDANHEALELVLEAMHAMLRGDREEAERLLEEALELAREGNNERLAKQIEILLENASSSSS
B36: il10ra_site1_normal_mot_HHH_b1_04065_000000255_0001_41_56_H_._HHH_b1_07236_0001_0000100003_0000001_1 (protein)
chain: SSSSDEEYRREVEELLEEAEQIEDPHERAEVLARALRRAYEGRDPELFRLVDRVAIELYFSSSSS
B37: il10ra_site1_sap_21_mot_HHH_b2_06979_000000158_0001_42_57_H_._HHH_b1_00540_af2_0001_0000100003_0000001_0_0001 (protein)
chain: SSSTLTERIYKLSEKALELLKQGDTEEAEEVVEEAIELAEEAGSRVLAHVLEFLLEAIKRRSSSS

target: il10ra, Q13651; experiment: yeast display titration
Sequence (Q13651 whole entry): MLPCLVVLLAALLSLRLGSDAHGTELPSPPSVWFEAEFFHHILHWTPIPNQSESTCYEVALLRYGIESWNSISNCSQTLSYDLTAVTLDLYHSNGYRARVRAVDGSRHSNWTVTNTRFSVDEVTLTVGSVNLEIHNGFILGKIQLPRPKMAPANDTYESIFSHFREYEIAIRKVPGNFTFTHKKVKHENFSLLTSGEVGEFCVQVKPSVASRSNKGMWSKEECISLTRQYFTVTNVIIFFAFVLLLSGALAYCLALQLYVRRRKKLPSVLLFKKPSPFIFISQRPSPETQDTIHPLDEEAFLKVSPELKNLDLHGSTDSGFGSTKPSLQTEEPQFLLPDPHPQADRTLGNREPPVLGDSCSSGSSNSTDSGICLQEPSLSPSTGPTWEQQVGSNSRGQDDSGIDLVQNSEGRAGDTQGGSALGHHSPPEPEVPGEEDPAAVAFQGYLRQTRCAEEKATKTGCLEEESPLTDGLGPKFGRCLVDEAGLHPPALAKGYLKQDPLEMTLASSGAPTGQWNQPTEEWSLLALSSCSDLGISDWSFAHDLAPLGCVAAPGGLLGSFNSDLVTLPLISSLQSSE

Apparent Kd, inactive:
B1 no binding seen
B2 no binding seen
B3 no binding seen
B4 no binding seen
B5 no binding seen
B6 no binding seen
B7 no binding seen
B8 no binding seen
B9 no binding seen
B10 no binding seen
B11 no binding seen
B12 no binding seen
B13 > 2780 nM
B14 no binding seen
B15 no binding seen
B16 no binding seen
B17 no binding seen
B18 no binding seen
B19 no binding seen
B20 no binding seen
B21 no binding seen
B22 no binding seen
B23 no binding seen
B24 no binding seen
B25 no binding seen
B26 no binding seen
B27 no binding seen
B28 no binding seen
B29 no binding seen
B30 no binding seen
B31 no binding seen
B32 no binding seen
B33 no binding seen
B34 no binding seen
B35 no binding seen
B36 no binding seen
B37 no binding seen
